Source: PubChem BioAssay
Only some compounds are listed: those with a hit (about 2.9% of all), similar ones and a draw of the others.
Exocytosis inh – LAMP-1 surface exposure blockers, TALL-104 cells – cell-based, flow cytometry, MLPCN library, primary screen. TALL-104 LAMP-1 surface exposure; cells stimulated with thapsigargin and PMA. inhibition, % at 10 µM. actives 0.66% (n = 360,000);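 active means inhibition above about 55%, limit read from the data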
NadD block – inhibitors of S. aureus NadD, primary screen, biochemical, colorimetric, uHTS; Nicotinate-nucleotide adenylyltransferase NadD (Staphylococcus aureus N315); AID 602399, 2012; inhibition, % at 20 µM; purified NadD enzyme, colorimetric absorbance read-out; actives 0.78% (n = 360,000); in the data active means inhibition above about 26%
PP1 inh – PP1-alpha phosphatase inhibitors, primary screen, counter-screen for PP5 inhibitor project, biochemical, fluorescence, OMFP substrate, single point; purified PP1alpha; actives 0.9% (n = 320,000); Serine/threonine-protein phosphatase PP1-alpha catalytic subunit (Homo sapiens), P62136; inhibition, % at 6.7 µM;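 active means inhibition above the mean inhibition of all tested compounds plus 3 SD, computed separately for each screening campaign, cut at about 15% in these data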
GRK2 inh – compounds blocking aptamer binding on GRK2 – biochemical, human GRK2, bead flow cytometry, HTS, primary screen; FAM-aptamer displacement from GRK2; actives 0.59% (n = 330,000); Beta-adrenergic receptor kinase 1 (Homo sapiens), P25098; AID 488847, 2010; inhibition of aptamer binding, % at 10 µM;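 active means inhibition of aptamer binding above 40%, roughly 3 SD of noise, on plates passing a quality check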;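 further: median bead fluorescence of bound FAM aptamer so fluorescent compounds give negative values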
Beta2AR agonist – beta2AR agonists driving receptor internalization, primary screen, cell-based, FAP fluorogen, flow cytometry. Am2.2-beta2AR cells. response, % (test concentration not listed). actives 0.43% (n = 340,000). AID 504454, 2011;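 active means response above a set limit, near 3 SD of response in nonfluorescent compounds, cut at about 42% in these data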
GRK2 CP1 – GRK2 aptamer-displacing inhibitors, retest, confirmation, biochemical, cherry pick 1, bead flow cytometry. shares compounds with GRK2 inh. bead-bound GRK2, FAM-aptamer displacement. aptamer displacement, % at 10 µM. actives 4% (n = 2,000). AID 504451, 2011;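 active means aptamer displacement above 40%, near three times the noise of non-fluorescent compounds, on plates passing quality checks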;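 further: negative values mostly reflect intrinsic compound fluorescence rather than true enhancement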
Aptamer quench SP – quenches fluorescent RNA aptamer, GRK2 hit artifact. 2,000 tested, under 10 active. fluorescence response (% of DMSO), % at 10 µM. shares compounds with GRK2 inh. AID 504580. Carboxyfluorescein RNA aptamer on beads, flow cytometry quenching; hits give low values;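 active means compounds that quench the bead-bound fluorescent RNA probe, cutting fluorescence to under half of the solvent control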;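 further: counterscreen run without GRK2 so only probe quenching by compound is measured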
GRK2 confirm 2 – GRK2 aptamer-displacing inhibitors, hit retest, confirmation, biochemical, cherry pick 2, bead flow cytometry; shares compounds with GRK2 inh; bead-bound GRK2, FAM-aptamer displacement; inhibition of aptamer binding, % at 10 µM; 360 tested, under 10 active;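 active means inhibition of aptamer binding above 40%, about triple the noise seen with nonglowing compounds, on plates passing quality control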;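 further: negative values mostly come from compounds that fluoresce themselves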
FAM quench CP2 – quenches fluorescent RNA aptamer, GRK2 hit artifact | fluorescence response vs DMSO, % at 10 µM | carboxyfluorescein RNA aptamer beads, flow cytometry quenching; hits give low values | 360 tested, under 10 active | AID 588494 | shares compounds with GRK2 inh;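 active means response vs DMSO under 50%, meaning signal dropped by over half, treated as fluorescence quencher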;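 further: labelled aptamer on streptavidin beads without GRK2 as a quench counter-screen; 100% = bead fluorescence of DMSO wells and lower means quenching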
The depositor's hits bear a star; / = not tested or not shown.

SMILES	Exocytosis inh	NadD block	PP1 inh	GRK2 inh	Beta2AR agonist	GRK2 CP1	Aptamer quench SP	others
COc1ccc(NC(=O)CSc2ccc3nnc(CCNC(=O)c4ccccc4)n3n2)cc1OC	2.7	-0.2	-1.4	0.0	-8.5	/	/
O=C(CCSCCC(=O)NCc1ccccc1)NCc1ccccc1	-0.8	4.0	0.6	87.0*	6.2	1.2	100.6
CC(C)C[C@H]1CNC(=S)N1CC1CCCN1C[C@H](Cc1ccccc1)N1C[C@H](Cc2ccccc2)N(CC2CCCCC2)C1=S (some centres not stated)	0.9	6.5	/	/	/	/	/
O=C(NNC(=O)c1cc(-c2ccccc2)nc2ccccc12)c1csc(N2CCOCC2)n1	-4.0	16.3	-7.3	10.0	8.2	/	/
CCc1ccccc1NC(=O)CCS(=O)(=O)c1ccc2c(c1)CCCN2C(C)=O	2.4	-3.7	2.0	61.0*	3.3	1.1	99.9	GRK2 confirm 2=17.2;FAM quench CP2=100.0
CCOC(=O)c1cc(C#N)c(Nc2ccc(C)cc2)nc1C(F)(F)F	-2.4	1.6	-2.6	1.0	-1.6	/	/
Cc1c(Br)c(O)c(Br)c(O)c1/C=N/n1c(-c2ccccc2)n[nH]c1=S	-0.7	0.9	0.2	46.0*	0.6	-0.5	99.7
CC(C)(CO)CNC(=O)CCc1nnc(-c2ccc(-c3ccccc3)cc2)o1	-2.1	1.6	-3.9	3.0	5.3	/	/
O=C(Nc1cccc(Cl)c1)c1cc(N=Nc2ccc([N+](=O)[O-])cc2Cl)ccc1O	-1.5	50.0*	-5.1	46.0*	36.3	3.9	97.1
O=C(CN1C(=O)/C(=C2\SC(=S)N(C3CCS(=O)(=O)C3)C2=O)c2ccccc21)Nc1ccccc1 (configuration not stated)	0.0	12.4	-2.9	0.0	11.5	/	/
CCCCC(=O)N/N=C(/C)C1=C(C)C(C)(C)OC1=O	4.2	-6.3	-2.3	0.0	1.5	/	/
Cc1cc(/C=N/NC(N)=O)c(C)c(CO)c1	1.2	-0.9	-1.7	77.0*	-2.9	2.9	98.2
C#CCOCCOCCOCCNc1nc(N2CCN(C(=O)CCCCCCCCCCNC(=O)[C@H](CCC(=O)O)n3cc(CCCCCN)nn3)CC2)nc(N2CCN(C(=O)CCCCCCCCCCNC(=O)[C@@H]([C@H](C)O)n3cc(C)nn3)CC2)n1	-5.0	-3.1	4.0	1.0	25.3	/	/
CC(C)c1csc(CN2CCC(CO)(Cc3cccc(F)c3)CC2)n1	-4.3	-9.2	-2.5	2.0	-4.8	/	/
COc1ccc(Cl)cc1N(CC(=O)NCCSCc1ccccc1)S(C)(=O)=O	1.0	-4.4	4.3	0.0	-8.6	/	/
Nc1nc(O)c(N=Nc2ccc(S(N)(=O)=O)cc2)c(=O)[nH]1	/	/	/	44.0*	/	4.3	97.5
CCc1ccc2c(CN3CCc4ccccc43)cc(=O)oc2c1	1.5	14.4	9.1	1.0	3.9	/	/
COc1ccc(NC(=O)COC(=O)CCCc2c[nH]c3ccccc23)cc1OC	0.1	-3.7	-3.6	2.0	13.4	/	/
COc1ccc(-c2ccc(C(=O)NCc3ccco3)c3occc23)c(C)c1	25.2	-2.6	/	/	/	/	/
CC(NC(=O)c1ccc(C(C)(C)C)cc1)C(c1cccs1)N1CCOCC1 (configuration not stated)	-1.0	-4.0	-1.7	53.0*	3.9	/	/	GRK2 confirm 2=4.6;FAM quench CP2=102.0
Cc1nn(-c2ccccc2)c2c1C(=O)N(Cc1ccccc1)C(=O)C(C)(C)C2	0.4	-10.7	-3.8	44.0*	-2.8	-0.8	95.0
N#Cc1ccccc1S(=O)(=O)N1CCN(CC(O)COc2ccccc2F)CC1 (configuration not stated)	3.3	-1.8	1.4	54.0*	3.1	-0.6	100.6
CCOc1ccccc1NC(=O)CCS(=O)(=O)c1ccc2c(c1)CCN2C(C)=O	3.5	4.9	1.5	6.0	-11.4	/	/	GRK2 confirm 2=-8.3;FAM quench CP2=101.0
COc1ccc(C(=O)COC(=O)c2cc(=O)c3ccccc3o2)cc1	7.8	-4.8	/	0.0	-0.1	/	/
